Assay results as given in PubChem BioAssay (NCI).
Compounds without any hit were thinned out: in the full panel of roughly 83,000, 20% have a hit.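 Compound tested at a single concentration for 48 hours in 96-well plates; a percent growth value below 10 was scored as active.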 Unmarked numbers belong to inactive results. Activity calls are given as the source filed them.

Experiments:
Assay in all cases: NCI-60 one-dose screen, 48 h (100 = growth as untreated, 0 = no growth, -100 = all killed)
Conditions in all cases: 10 µM unless noted
NCI-H23 lung = system: NCI-H23 lung
NCI-H226 lung = system: NCI-H226 lung
NCI-H322M lung = system: NCI-H322M lung
HOP-62 NSCLC = system: HOP-62 NSCLC
NCI-H460 lung = system: NCI-H460 lung
NCI-H522 lung = system: NCI-H522 lung
A549/ATCC NSCLC = system: A549/ATCC NSCLC
786-0 renal = system: 786-0 renal
COLO 205 colon = system: COLO 205 colon
DU-145 prostate = system: DU-145 prostate
K-562 leukemia = system: K-562 leukemia
MALME-3M melanoma = system: MALME-3M melanoma
MDA-MB-231 breast = system: MDA-MB-231 breast
RXF 393 renal = system: RXF 393 renal
SF-268 CNS = system: SF-268 CNS
SF-295 CNS = system: SF-295 CNS
SF-539 CNS = system: SF-539 CNS
UACC-257 melanoma = system: UACC-257 melanoma
M14 melanoma = system: M14 melanoma

Structure (SMILES)	growth (NCI-H23 lung)	growth (NCI-H226 lung)	growth (NCI-H322M lung)	growth (HOP-62 NSCLC)	growth (NCI-H460 lung)	growth (NCI-H522 lung)	growth (A549/ATCC NSCLC)	growth (786-0 renal)	growth (COLO 205 colon)	growth (DU-145 prostate)	growth (K-562 leukemia)	growth (MALME-3M melanoma)	growth (MDA-MB-231 breast)	growth (RXF 393 renal)	growth (SF-268 CNS)	growth (SF-295 CNS)	growth (SF-539 CNS)	growth (UACC-257 melanoma)	growth (M14 melanoma)
CCn1c(=O)c(C(=O)NCCCO)c(O)c2ccccc21	110%	99.1%	134%	101%	111%	101%	103%	106%	110%	122%	89.9%	123%	106%	-24.8% (active)	94.3%	110%	96.8%	125%	124%
COc1cc(C2CC(c3ccccc3)=NN2C=O)ccc1Oc1nc2c(c(=O)n(C)c(=O)n2C)n1C (configuration not stated)	79%	79%	55.4%	102%	91.3%	91.7%	61.5%	98.1%	105%	59%	74.3%	77.9%	71.9%	90.9%	56.3%	62.2%	117%	-27.3% (active)	69.9%
CCc1onc(-c2ccc(OC)cc2)c1-c1ccccc1OCCN(CC)CC	85.4%	93.5%	76.6%	90.4%	98.7%	88.5%	101%	75.9%	67%	96.7%	70.7%	97.7%	93.3%	82.2%	85.8%	79.5%	90.2%	111%	76.3%
C[Si](C)(C)C(c1ccccc1)c1ccccc1	99.5%	113%	105%	105%	106%	98.2%	91.1%	110%	105%	102%	86.7%	90.2%	123%	126%	104%	109%	111%	109%	108%
N/C(=N\OC(=O)c1ccccc1)C(C(=O)NOC(=O)c1ccccc1)C1CCCCC1 (configuration not stated)	49.3%	100%	84.7%	-7% (active)	34.5%	-46.9% (active)	1.51% (active)	76%	77.3%	57.7%	2.85% (active)	85.3%	81.8%	82.1%	31.9%	41.6%	75.1%	92.2%	75.2%
O=C(Nc1ccncc1)C(=O)c1cn(S(=O)(=O)c2cccc(Cl)c2F)c2ccccc12	63.7%	75%	96.7%	89.6%	90%	35.2%	82.8%	77.3%	106%	96.9%	23.9%	53.7%	78.2%	92.5%	80.6%	67.9%	83.2%	89.6%	59.2%
COc1cc(C2CC(c3ccc(Cl)cc3)=NN2C(C)=O)ccc1Oc1nc2c(c(=O)n(C)c(=O)n2C)n1C (configuration not stated)	84.2%	76.8%	72.9%	98.7%	88.1%	92.5%	59.7%	111%	102%	65.2%	101%	100%	85.8%	86.8%	56.8%	62.6%	102%	-8% (active)	67.8%
CCCCCCCCCCCCCCCCCC(=O)[O][Sn]([CH2]CCC)([CH2]CCC)[CH2]CCC	-81.7% (active)	-74.6% (active)	-91.4% (active)	-89.5% (active)	-88.9% (active)	-54.3% (active)	-84.1% (active)	-100% (active)	-80.9% (active)	-100% (active)	-42.8% (active)	-85.9% (active)	-57.8% (active)	-98% (active)	-92.8% (active)	-85.3% (active)	-81.6% (active)	-86.1% (active)	-91.1% (active)
